Drawing on PubChem BioAssay (NCATS), this text covers outcome for 15 molecules.

Results filed as inconclusive are left out. Active and inactive are the calls of the source. Calls come from the whole dose curve; as a rule, active = well fitted cell-killing curve with a large enough effect; inconclusive = small, poorly fitted or top-dose-only effect, or effect the other way; inactive = flat fitted curve, though single readings scatter. Bridge positions count the residues as written; N and C are the ends. Square brackets hold non-standard residues; d marks the D form. Peptide text beside a SMILES is read from it. * marks the point of attachment. Ileψ(thiazoline)Cys = CC[C@H](C)[C@H](N)C1=N[C@H](C(=O)*)CS1; d(aIle) = CC[C@H](C)[C@@H](N)C(=O)O; dOrn = NCCC[C@@H](N)C(=O)O

The nature of the assay: S16 Schwann cell viability assay (CellTiter-Glo assay) (AID 624031).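 Note: native untransfected S16 rat Schwann cells; cellular ATP luminescence as a viability measure; nearly all actives have a fitted effect of over 70% in size.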 The following applies: S16 rat Schwann cells viability, 24 h; series mostly up to 25.7 µM. In outline: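 Cells were seeded at 500-750 per well in phenol red-free DMEM with 10% FBS and left overnight. Compounds or DMSO were pinned in, incubation ran 24 h at 37 °C/5% CO2, then CellTiter-Glo reagent was added and luminescence measured.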
Regarding `CN1CCO[C@H](c2ccccc2)c2ccccc2C1`, the result was inactive. Consider `C[C@H](CCC(=O)O)[C@H]1CC[C@@H]2[C@@H]3[C@@H](O)C[C@H]4C[C@@H](O)CC[C@@]4(C)[C@H]3CC[C@@]21C`, for which the outcome was inactive. Turning to `CCN(CCCCOC(=O)c1ccc(OC)c(OC)c1)[C@@H](C)Cc1ccc(OC)cc1`, the result was inactive. For the molecule `CCC(=O)OCC(=O)[C@@]1(OC(=O)CC)[C@H](C)C[C@@H]2[C@@H]3[C@H]([C@@H](O)C[C@@]21C)[C@]1(C)C=CC(=O)C=C1C[C@@H]3Cl`, the molecule was classed as inactive. Under `CC1(C)[C@@H](OC(=O)CCC(=O)O)CC[C@@]2(C)[C@H]1CC[C@@]1(C)[C@H]2C(=O)C=C2[C@H]3C[C@](C)(C(=O)O)CC[C@]3(C)CC[C@@]21C` stands “inactive”. As to `CCOC(=O)O[C@@H](C)OC(=O)[C@@H]1N2C(=O)[C@@H](NC(=O)[C@@H](N)c3ccccc3)[C@H]2SC1(C)C`, the call was inactive. On to `Cc1ccsc1/C=C\C1=NCCCN1C`, for which the molecule was called inactive.

Consider `Cc1cccc(CN2CCN([C@@H](c3ccccc3)c3ccc(Cl)cc3)CC2)c1`, for which the molecule was called inactive. Take `C#C[C@]1(O)CC[C@@H]2[C@H]3CCC4=CCCC[C@@H]4[C@@H]3CC[C@@]21C`: the molecule was classed as inactive. With `CC[C@H](C)[C@H](N)C1=N[C@H](C(=O)N[C@@H](CC(C)C)C(=O)N[C@@H](CCC(=O)O)C(=O)N[C@@H](C(=O)N[C@H]2CCCCNC(=O)[C@@H](CC(N)=O)NC(=O)[C@@H](CC(=O)O)NC(=O)[C@@H](Cc3cnc[nH]3)NC(=O)[C@@H](Cc3ccccc3)NC(=O)[C@@H]([C@@H](C)CC)NC(=O)[C@@H](CCCN)NC2=O)[C@@H](C)CC)CS1` ({Ileψ(thiazoline)Cys}-LE[d(aIle)]K[dOrn][d(aIle)][dF][dH][dD][dN]; lactam 4-C), the result was inactive. Then `O=C(O)COCCN1CCN([C@@H](c2ccccc2)c2ccc(Cl)cc2)CC1`, with “inactive”. As for `CCN(CC)CCOC(=O)[C@@H](Cc1cccc2ccccc12)C[C@@H]1CCCO1`, the molecule was called inactive. Turning to `Clc1ccc([C@H](Cn2ccnc2)OCc2c(Cl)cccc2Cl)c(Cl)c1`, the call was inactive. With `C[C@@H](CNC1CCCCC1)OC(=O)c1ccccc1`, the outcome was inactive.

For `CC[C@H](CO)NCCN[C@@H](CC)CO`, the outcome was inactive.
